High-throughput results: PubChem, National Center for Advancing Translational Sciences (NCATS)
In the library only some 1.8% were active in any assay of this set; here they are far more common.
KCNH2 3.1 inh – qHTS for Inhibitors of KCHN2 3.1: Mutant qHTS; U2OS KCNH2 3.1, thallium flux FluxOr; active compounds read low; activity change, % (tested at about 1.8 µM); actives 0.95% (n = 340,000);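 active means maximum activity change below -70%; inconclusive means maximum activity change from -70% to -50%; inactive means maximum activity change above -50%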;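 further: thallium influx rate constant from kinetic fluorescence after stimulation buffer; on the % scale 0 is the no-effect control and ±100 the full control effect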
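Thallium flux read-out: FluxOr dye with Red40 quencher in HBSS/HEPES, 45 min at RT. Rate constants from kinetic reads were normalized to positive and negative DMSO controls. Cells: U2OS virally expressing the 3.1 isoform.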
A-T KAP1 phos – qHTS Assay for Identifying a Potential Treatment of Ataxia-Telangiectasia. AID 485349, 2010. actives 0.19% (n = 320,000). Potency, µM (highest dose often 57.5 µM), inactives show top-dose activation, hits mostly activators. F2112 A-T fibroblasts, KAP-1 phosphorylation AlphaLISA; neocarzinostatin DNA damage 30 min before lysis; further: potency means the concentration at half of the fitted maximal effect; % of control where 0% means no effect; nearly all actives have a fitted effect of over 45% in size
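hTERT-immortalized A-T patient fibroblasts (F2112), 500 cells/well in OPTI-MEM, 1% FBS, got compounds for 60 min, then NCS for 30 min at 37C. Lysates were then assayed for phospho-KAP-1 by AlphaLISA (anti-pKAP1 donor, anti-KAP1 acceptor beads), 6 hr at 25C.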
12-LOX inh – Primary qHTS assay for inhibitors of human arachidonate 12S-lipoxygenase (ALOX12): Round 2; Polyunsaturated fatty acid lipoxygenase ALOX12 (Homo sapiens), P18054; purified 12hLO, xylenol orange hydroperoxide absorbance; Potency, µM (highest dose often 108 µM), inactives show top-dose activity change, negative = inhibition, most hits filed as inhibitors; actives 1.1% (n = 580,000); further: potency means the concentration at half of the fitted maximal effect; on the % scale 0 is the no-effect control and ±100 the full control effect
Target sequence (P18054 whole entry, looked up): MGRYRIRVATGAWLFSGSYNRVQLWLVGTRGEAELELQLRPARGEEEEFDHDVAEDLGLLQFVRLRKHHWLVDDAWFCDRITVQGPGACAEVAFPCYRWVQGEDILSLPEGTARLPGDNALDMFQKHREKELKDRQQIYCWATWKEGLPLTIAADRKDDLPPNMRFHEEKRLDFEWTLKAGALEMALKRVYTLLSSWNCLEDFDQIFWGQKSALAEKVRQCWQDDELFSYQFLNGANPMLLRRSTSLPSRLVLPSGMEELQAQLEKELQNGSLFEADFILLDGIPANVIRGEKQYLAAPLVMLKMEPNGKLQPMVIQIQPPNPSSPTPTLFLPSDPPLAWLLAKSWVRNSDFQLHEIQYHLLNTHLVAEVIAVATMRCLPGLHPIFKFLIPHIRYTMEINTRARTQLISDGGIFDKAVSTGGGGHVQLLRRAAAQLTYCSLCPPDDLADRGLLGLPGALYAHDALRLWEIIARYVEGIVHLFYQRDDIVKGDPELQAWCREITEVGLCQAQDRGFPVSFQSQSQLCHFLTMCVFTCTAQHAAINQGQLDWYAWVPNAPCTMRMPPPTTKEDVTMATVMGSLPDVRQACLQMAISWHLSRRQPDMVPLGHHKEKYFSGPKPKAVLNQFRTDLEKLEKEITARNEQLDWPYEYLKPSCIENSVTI
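Hydroperoxide product was detected by ferrous iron/xylenol orange as the 573 to 405 nm absorbance ratio. Arachidonic acid at 40 uM (final) was turned over for 30 min at room temperature by 150 nM human 12hLO, pH 7.0 Hepes buffer, after 15 min compound preincubation.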
hERG WT inh – qHTS for Inhibitors of KCHN2 3.1: Wildtype qHTS; activity change, % at 1.84 µM; actives 0.37% (n = 340,000); U2OS, BacMam KCNH2, thallium flux FluxOr; active compounds read low;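 active means maximum activity change below -70%; inconclusive means maximum activity change between -70% and -50%; inactive means maximum activity change above -50%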; further: on the % scale 0 is the no-effect control and ±100 the full control effect
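U2OS cells transduced with wild-type KCNH2 virus are loaded with FluxOr dye for 45 min, and thallium flux is measured in kinetic reads before and after stimulation buffer. Rate constants are normalized to DMSO controls.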
Active calls of the source: *; ? = inconclusive; / = not tested or not shown; ! = not active in a repeat; [ ] = dose if it differs, or a comment. Unless noted, the call rests on the fitted dose curve; in most records, active means well fitted curve in the direction sought with a large enough effect; inconclusive means small, poorly fitted or top-dose-only effect, or another doubt; inactive means no such curve, though single readings can be large; an effect the other way counts as inactive or inconclusive.

SMILES | KCNH2 3.1 inh | A-T KAP1 phos | 12-LOX inh | hERG WT inh
O=C(O)c1ccc(NC2=C(Cl)C(=O)c3ccccc3C2=O)cc1 | -18.9 | -22.6% | -20.8% | -2.8
C=CCN1C(=O)S/C(=C/c2ccc(Sc3nc4ccccc4[nH]3)o2)C1=O | -16.2 | 2.2% | -15.6% | -4.8
CCOc1ccc(NC(=O)CN2C(=O)c3ccccc3C2=O)cc1 | -0.2 | 2.6% | 0.0% | /
COc1ccc(Br)c2oc(S)cc(=O)c12 | 4.9 | -20.5% | 6.31µM* | -4.8
CCOC(=O)c1c(NC(=O)c2cc3n(n2)C(C(F)(F)F)CC(c2cccs2)N3)sc(C)c1C (stereo unspecified) | -78.3* | -1.9% | 1.7% | -4.1
CCOC(=O)c1cnc(Nc2ccc(OC)cc2OC)c2ccccc12 | / | / | 3.2% | /
Cc1cccc(OCCCC(=O)Nc2ccc(S(N)(=O)=O)cc2)c1 | -15.1 | 2.2% | 6.8% | -5.8
CCn1c(-c2cc(-c3cc(OC)ccc3OC)nc3ccccc23)n[nH]c1=S | -18.2 | 1.5% | 20µM* | -28.2
COc1cc(OC)c(OC)cc1/C=C(/C#N)C(=O)c1c(Cl)cccc1Cl | / | / | 5.2% | /
C=CC[n+]1ccc(/C=C2\C=Cc3cc(C)ccc3N2CC)c2ccccc21 | -115.1* | -4.9% | / | -0.4
Cc1cnc(CNc2ncncc2-c2ccc(N(C)C)cc2)cn1 | / | / | -22.2% | /
Cc1nc2ccccn2c1-c1ccnc(=S)[nH]1 | 6.2 | 3.4% | 15.8µM* | 9.9
O=C(Oc1ccc2c(=O)c(-c3ccccc3)coc2c1)c1ccccc1Cl | / | / | -15.6% | /
Cc1cccc(C)c1NC(=O)COC(=O)c1cc(=O)c2ccccc2o1 | 10.5 | 3.55µM* | -28.0% | -20.9
N=c1n(Cc2ccc(Cl)cc2)c2ccccc2n1CC(O)COc1ccccc1 (stereo unspecified) | -84.8* | -3.4% | ? | ?
COCCCn1cc(CN2CC(N3CCN(Cc4cccc(C)c4)CC3)CS2(=O)=O)nn1 (stereo unspecified) | / | / | 11.2µM* | /
O=C(NCCN1CCC(n2c(=O)[nH]c3ccccc32)CC1)c1ccc(F)cc1Cl | / | / | 1.12µM* | /
O=C(Nc1ccc2c(c1)OCCCO2)C(Sc1ccccc1)c1ccccc1 (stereo unspecified) | / | / | -6.0% | /
Cc1ccc(CCN2CCC3(Cc4ccccc4CNC3=O)C2)cc1 (stereo unspecified) | / | / | 12.6µM* | /
O=C1C(Cl)=C(Nc2ccccc2)C(=O)c2ccccc21 | -0.2 | 5.01µM* | -0.6% | -4.8
CN(C)CCCN(C(=O)c1ccc2c(c1)OCCO2)c1nc2ccc(Cl)cc2s1 | / | -9.0% | 44.7µM* | /
Cc1cccc(CNc2ccnc(-c3ccoc3)n2)c1 | / | / | 20µM* | /
Cc1nc2cc(-c3cccc(F)c3)nn2c(C)c1CCC(=O)Nc1ccc(F)c(Cl)c1 | / | / | 23.9% | /
CCc1ccc2c(c1)-c1ccccc1S(=O)(=O)N2CC(=O)NCc1cccnc1 | / | / | -12.4% | /
CC(NC(=O)COC(=O)/C=C/c1cccc(F)c1)c1ccccc1 (stereo unspecified) | -0.7 | 17.1% | -1.4% | -2.1
SMILES | KCNH2 3.1 inh | A-T KAP1 phos | 12-LOX inh | hERG WT inh
COc1ccc([C@@H]2CC(=O)c3c(O)cc(O)cc3O2)cc1O | 6.6 | ? | ? | -8.9
O=C(COc1ncnc2c(Cl)cc(Cl)cc12)N1CCCCCC1 | / | / | -9.1% | /
Cc1ccccc1-c1nc2ccc3ccccc3c2c2c1CCCC2 | / | / | -14.5% | /
Cc1cccc(NC(=O)Nc2ccc(Oc3c(F)c(F)c(F)c(F)c3F)cc2)c1 | -5.4 | 5.0% | -1.0% | -11.4
CCN(CC)CCN(C(=O)c1ccc2c(c1)OCCO2)c1nc2c(Cl)cccc2s1 | -37.5 | 9.8% | 35.5µM* | 10.1
COc1ccc(C(C)=O)cc1CC(=O)NC(c1ccccc1)c1ccc(C)cc1 (stereo unspecified) | / | / | -2.4% | /
CCCCCNC(=O)C(c1cc2ccccc2o1)n1c(=O)c(-c2ccco2)nc2ccccc21 (stereo unspecified) | / | / | 39.8µM* | /
Cc1cc(Nc2ccccc2)n2nc(C)c(-c3ccccc3)c2n1 | 10.5 | 28.2µM* | 147.5% | 3.7
COc1cc(/C=C(/C#N)C(=O)NC2CC2)ccc1O | / | / | 5.0% | /
CCN(CC)S(=O)(=O)c1ccc(N2CCOCC2)c(NS(=O)(=O)c2ccc(C)c(C)c2)c1 | -94.1* | -3.2% | -4.4% | 5.6
CC(C)(C)OC(=O)CN(CCc1ccccc1)CCS(C)(=O)=O | / | / | 5.7% | /
CC(=O)Nc1ccc(-c2ccc(=O)n3c2[C@@H]2C[C@@H](CN(S(=O)(=O)c4ccc(F)cc4)C2)C3)cc1 | / | / | 12.9% | /
O=C(c1ccccc1)N1CCc2sc(C(=O)N3CCN(c4ccccn4)CC3)cc2C1 | / | / | 0.7% | /
OCCCCCCCCCCCN1CCCCC1 | / | / | -18.8% | /
CCOC(=O)c1ccc(NC(=O)c2c(NCc3cccc(OC)c3OC)sc3c2CCC3)cc1 | / | / | -19.8% | /
O=C1Nc2ccccc2CN(CC2CCCCC2)C12CCNC2 (stereo unspecified) | / | / | 2.3%[6.33 µM] | /
COc1ccc(CNCc2ccncc2)c(OC)c1 | -7.4 | -1.4% | 29.9% | 3.6
Cc1cc(C)n(CC(C)C(=O)O)n1 (stereo unspecified) | -8.7 | -3.4% | 8.5% | 2.2
O=C(OCCc1ccccc1)c1cc(O)c(O)c(O)c1 | 1.5 | 7.1% | 2.82µM* | -7.9
COc1ccc(C(=O)NC(=S)NNC(=O)c2ccccc2O)cc1 | -82.7* | -4.1% | -16.8% | -2.4
CCOc1ccc(CN2CCN(Cc3cccn3-c3cccnc3)CC2CCO)cc1 (stereo unspecified) | 9.1 | 1.0% | -1.4% | -45.5
Cc1nc2cc(NC(=O)c3ccc(F)cc3)ccc2o1 | / | / | -3.9% | /
Cc1ccc(OCc2nc(C3CCCCN3C(=O)c3ccn[nH]3)no2)cc1 (stereo unspecified) | / | / | 52.3% | /
CN1c2ccccc2C(O)=C(C(=S)Nc2ccc(F)c(Cl)c2)S1(=O)=O | -9.0 | -3.0% | 0.6% | -254.8*
Oc1ccc(C2=Nn3c(nnc3-c3ccco3)SC2)cc1O | -26.9 | / | 7.08µM* | 17.1
SMILES | KCNH2 3.1 inh | A-T KAP1 phos | 12-LOX inh | hERG WT inh
COc1cc(NC(=O)c2ccc3c(SCC(=O)O)c4c(nc3c2)CCCC4)cc(OC)c1OC | -77.1* | 1.0% | -18.0% | /
CCOc1ccc(NC(=O)CN2CCN(CC(=O)Nc3ccc(C(=O)OC)cc3)CC2)cc1 | -83.0* | 4.0% | 13.3% | ?
COc1cccc(-c2ocnc2C(=O)NCc2ccccc2C)c1 | / | / | -2.2% | /
O=C(CSc1ccc2ccccc2c1)c1ccc2c(c1)CCC2 | / | / | 35.5µM* | /
N=c1n(CC(=O)c2ccc(Br)cc2)c2ccccc2n1Cc1ccccc1 | -83.9* | 22.4µM* | ? | -1.8
c1ccc2sc(SSc3nc4ccccc4s3)nc2c1 | / | / | 4.96µM* | /
